# According to the supplement of paper PMC6522484:
# ± gives the standard deviation of the averaged measurements.
# Columns and labels:
# DLD1 [1] = experiment: cell viability (CellTiter-Glo) relative to plate median (fraction of plate median); higher = more viable cells; settings: 5 µM; treatment time 24 h; reporter: 7TFP
# Procedure, shortened: (§1)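 Two independent replicates were averaged for each reported value. Library compounds were applied at a final 5 µM for 24 h to colorectal cancer cell lines stably expressing lentiviral TCF/Wnt firefly luciferase reporters. Firefly luciferase or CellTiterGlo luminescence from each well was normalised to the plate median.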
# HCT116 = experiment: as above; settings: 5 µM; treatment time 24 h; reporter: TCF4/Wnt
# Procedure, shortened: as §1
# SW480 [2] = experiment: as above; settings: 5 µM; treatment time 24 h; reporter: 7TFP
# Procedure, shortened: as §1
# DLD1 [3] = experiment: TCF/Wnt firefly luciferase reporter signal relative to plate median (fraction of plate median); higher = higher Wnt reporter signal; settings: 5 µM; treatment time 24 h; reporter: 7TFP
# Procedure, shortened: as §1
# SW480 [4] = experiment: as above; settings: 5 µM; treatment time 24 h; reporter: 7TFP
# Procedure, shortened: as §1
SMILES,cell viability (DLD1 [1]),cell viability (HCT116),cell viability (SW480 [2]),TCF/Wnt firefly luciferase reporter signal (DLD1 [3]),TCF/Wnt firefly luciferase reporter signal (SW480 [4])
CC(=O)CC1CCCCN1 (stereo not given),0.961 ± 0.055,1.03 ± 0.043,0.993 ± 0.0099,0.92 ± 0.09,0.977 ± 0.018
CN(C)C(=O)Oc1ccc[n+](C)c1,1.04 ± 0.042,1.04 ± 0.11,1.02,1.08 ± 0.078,1.05 ± 0.035
NC(=O)CN1CCCC1=O,1.02 ± 0.051,1.01 ± 0.092,0.955 ± 0.024,0.925 ± 0.023,1.15 ± 0.05
CNC1CC(N)C(O)C(OC2OC(CO)C(O)C3OC4(OC(C(N)CO)C(O)C(O)C4O)OC23)C1O (stereo not given),0.983 ± 0.039,0.98 ± 0.029,0.985 ± 0.017,0.979 ± 0.073,0.988 ± 0.011
Cl[C@H]1[C@H](Cl)[C@@H](Cl)[C@@H](Cl)[C@H](Cl)[C@H]1Cl,1.05 ± 0.014,1.035 ± 0.0071,1.04 ± 0.042,1.05 ± 0.05,1.15 ± 0.05
CCN1C[C@]2(OC(=O)c3ccccc3NC(C)=O)CC[C@H](OC)[C@@]34[C@@H]2C[C@@H]([C@@H]13)[C@@]1(O)C[C@H](OC)[C@H]2C[C@@H]4[C@]1(O)[C@H]2OC,0.987 ± 0.033,0.988 ± 0.032,0.9965 ± 0.005,0.905 ± 0.083,0.98 ± 0.057
c1ccc2nc(N3CCNCC3)ccc2c1,0.9935 ± 0.0092,1.02 ± 0.081,0.974 ± 0.025,1.02 ± 0.15,0.932 ± 0.028
CC(=O)NC1CCSC1=O (stereo not given),1.03 ± 0.055,1.01 ± 0.019,1.03 ± 0.028,1.02 ± 0.12,0.902 ± 0.12
C[C@]12CCC3C(CC[C@H]4C[C@H](OS(=O)(=O)O)CC[C@]34C)C1CCC2=O (stereo not given in full),1.03 ± 0.021,1.02 ± 0.079,1.04 ± 0.061,0.755 ± 0.015,0.966 ± 0.039
CN(C)C(=S)SSC(=S)N(C)C,0.722 ± 0.25,0.363 ± 0.021,0.997 ± 0.033,0.686 ± 0.13,0.508 ± 0.12
NNCc1ccccc1,1.08 ± 0.12,1.1 ± 0.13,1.06 ± 0.028,1.07 ± 0.057,1.03 ± 0.093
C=CC[C@]1(O)CC[C@H]2[C@@H]3CCC4=CC(=O)CCC4=C3C=C[C@@]21C,1.11 ± 0.16,0.961 ± 0.052,0.963 ± 0.081,0.945 ± 0.078,0.9875 ± 0.00071
O=C(NC(=O)c1c(F)cccc1F)Nc1ccc(Cl)cc1,1.01 ± 0.021,0.939 ± 0.07,1.01 ± 0.016,0.914 ± 0.18,0.876 ± 0.044
OC1CCCCC1N1CCC(c2ccccc2)CC1 (stereo not given),0.98 ± 0.0042,0.922 ± 0.069,1.04 ± 0.021,0.867 ± 0.1,0.92 ± 0.022
C[C@H]1O[C@H](O[C@H]2[C@H](O)[C@@H](O)[C@@H](O)[C@H](O)[C@@H]2O)[C@@H](N)C[C@@H]1NC(=N)C(=O)O,0.989 ± 0.086,1.06 ± 0.035,1.035 ± 0.0071,1.03 ± 0.028,0.949 ± 0.086
C[C@]12CC[C@H](Cl)C[C@@H]1CC[C@@H]1[C@@H]2CC[C@]2(C)C(=O)CC[C@@H]12 [3beta-CHLOROANDROSTANONE],1.08 ± 0.05,0.981 ± 0.041,1.06 ± 0.071,1.07 ± 0.13,1.115 ± 0.0071
CC([C@H](O)c1ccccc1)N(C)C (stereo not given in full),0.991 ± 0.0014,1.015 ± 0.0071,0.966 ± 0.091,0.915 ± 0.09,0.975 ± 0.05
CC(CCc1ccccc1)NC(C)C(O)c1ccc(O)cc1 (stereo not given),0.942 ± 0.064,0.904 ± 0.061,0.902,1.2 ± 0.11,1.12 ± 0.014
